Test results: PubChem BioAssay AID1621 (Southern Research Specialized Biocontainment Screening …, 2009)
The campaign covered roughly 290,000 compounds. About 60 (0.02%) were called active. Another 1% or so got no clear call; they are omitted. How the calls were made is not given here. These entries were drawn from the full list. Entries with a potency or affinity are not part of this list.

test: inhibition of WNV-induced cytopathic effect – cell-based, CPE readout (AID 1621); details: West Nile virus-infected cells, at 10 µM, active compounds read high

CPE inhibition, inactive:
O=C(CCn1c(=S)[nH]c2ccccc2c1=O)N1CCCCC1 0%
O=C(N/N=C\c1ccc(S(=O)(=O)O)o1)c1ccc2c(c1)OCO2 -0.67%
O=C(NCCN1CCOCC1)c1ccc(/C=C2\Sc3ccccc3N(Cc3ccccc3F)C2=O)cc1 2.03%
CCN1CCN(CCNC(=O)c2ccc(/C=C3/Sc4ccccc4N(Cc4ccccc4C)C3=O)cc2)CC1 -0.85%
CC(NS(=O)(=O)c1ccc(Cl)cc1)C(c1cccs1)N1CCN(C)CC1 (stereo not given) -0.37%
CCCCOc1cccc(C(=O)Nc2ccc(S(=O)(=O)Nc3nnc(CC)s3)cc2)c1 -0.64%
COc1ccc(N=C2CC(C)(C)CC(=O)/C2=C(/O)c2ccccc2)cc1 -0.15%
COC(=O)c1scc(C)c1NC(=O)Nc1ccccc1 1.33%
O=C(NC1CCCC1)C(c1cccs1)N(CC1CCCO1)C(=O)Cc1cccs1 (stereo not given) -0.52%
Cc1cc(C)c(S(=O)(=O)n2c([N+](=O)[O-])cnc2C)c(C)c1 1.59%
CN1CCN(c2ccccc2NC(=O)c2sc3ccccc3c2Cl)CC1 -0.79%
CN1CCN(C(=O)c2ccccc2NC(=O)c2sc3ccccc3c2Cl)CC1 -1.33%
O=C(O)C1CCCN1C(=O)Nc1ccc(F)cc1 (stereo not given) -0.08%
CCN1CCN(CCNC(=O)c2ccc3nc(-c4cccc(C)c4)c(-c4cccc(C)c4)nc3c2)CC1 -1.29%
COc1ccc(-c2nc3ccc(C(=O)NCCCN4CCOCC4)cc3nc2-c2ccc(OC)cc2)cc1 0.5%
c1ccc(OCCCCn2cnc3ccccc32)cc1 -0.39%
O=C(c1ccco1)c1cn[nH]c1-c1ccc(Cl)cc1O 0.03%
CC(=O)NCC(=O)NC(C(=O)Nc1ccc2c(c1)OCCO2)c1ccc(C)cc1 (stereo not given) -0.73%
CN(C)S(=O)(=O)c1cccc(NC(=O)c2cncc(Br)c2)c1 0.06%
Cc1ccc(S(=O)(=O)N(C)C)cc1NC(=O)c1ccncc1 0.43%
C/C=C/c1ccc(OCCCNC(C)CC)c(OC)c1 (stereo not given) -0.34%
CC(/C=C/c1ccco1)=N\NC(=O)CNc1cccc(C)c1 -0.57%
CCCCOP(=O)(c1ccc(N(C)C)cc1)C(O)c1ccc(OC)cc1 (stereo not given) -0.79%
Cc1ccccc1NC1=CC(=O)CC(C)(C)C1 -0.82%
COc1cc(CNC(C)(C)CO)cc(Br)c1OCc1ccc(Cl)cc1Cl 15.4%
COc1cc(CNC(C)(C)CO)cc(Br)c1OCc1ccccc1 -0.18%
CC1C(O)=C(c2nc3ccccc3[nH]2)C(=N)N1c1ccccc1 (stereo not given) 1.12%
CC(O)CNc1ccc(-c2n[nH]c(=O)c3ccccc23)cc1[N+](=O)[O-] (stereo not given) -1.06%
CCCn1c(SCC(=O)N(CC)CC)nnc1-c1ccncc1 -0.86%
CC1CCN(CCCNC(=O)c2cc3c(Cl)nc4ccccc4c3s2)CC1 3.15%
O=C(NCCCN1CCCC1)c1cc2c(Cl)nc3ccccc3c2s1 0.85%
CNC(=O)OC(C)CNS(=O)(=O)c1ccc(C)cc1 (stereo not given) -0.03%
CCc1c(C(=O)Nc2ncn(Cc3cccc(C)c3)n2)csc1C -0.2%
COc1ccccc1C(=O)NCCC(=O)NCCc1ccccc1 0.26%
Cc1ccc(NC(=O)[C@H](Cc2ccccc2)NC(=O)[C@@H]2Cc3ccccc3CN2)c(C)c1 -0.41%
Cc1cc(C)cc(NC(=O)[C@H](Cc2c[nH]c3ccccc23)NC(=O)[C@@H]2Cc3ccccc3CN2)c1 -1.23%
CCOC(=O)c1ccc(NC(=S)N(CCCN2CCN(CC)CC2)Cc2ccco2)cc1 -0.57%
COc1cc2c(cc1OC)-c1cc(Nc3ccc(C(=O)O)cc3)nc(=O)n1CC2 -0.34%
CC(C(=O)Nc1cccc(S(=O)(=O)N2CCOCC2)c1)N1CCN(c2ccc(F)cc2)CC1 (stereo not given) -1.17%
CCOCC(=O)Nc1cccc(SC)c1 0.36%
CCN(CCN1CCCC1)C(=O)c1cc(COc2ccccc2SC)on1 -1.45%
O=C(COc1ccc(Cl)cc1)NC1=NN(c2ccccc2)C(=O)C1 -0.49%
CN(C)CCCNc1nc(N)c([N+](=O)[O-])c(NC2CCCCC2)n1 1.01%
Nc1nc(NCCO)nc(NC2CCCCC2)c1[N+](=O)[O-] 1.53%
CC(C)OC(=O)CC(=O)CSc1nc(-c2ccc(F)cc2)cc(-c2ccccc2)c1C#N -0.46%
O=S(=O)(CCSc1ccc(C(F)(F)F)cn1)c1ccc(Cl)cc1 -0.47%
CCCN(CCC)CCCNC(=S)Nc1ccc2nc(N3CCN(C)CC3)cc(C)c2c1 0.29%
CCCN(CCC)CCCNC(=S)Nc1ccc2nc(N3CCN(CC)CC3)cc(C)c2c1 3.38%
CCC(C)NC(=O)C1CCCN(S(=O)(=O)c2ccc(-n3cnnn3)cc2)C1 (stereo not given) 0.81%
Cc1ccc(S(=O)(=O)NNC(=O)Nc2cccc(F)c2)c(C)c1 0.14%
